Where “and” joins values, the source holds several entries; their conditions need not be identical. Equal entries are not always repeated. In all, about 34,000 compounds went through this assay and about 290 (0.85%) showed an effect of 50% or more. Many of the other results were omitted from the sample, so strong results are more common in it than they were.
Tested on: Plasmodium falciparum
Assay: Plasmodium falciparum sporozoite viability assay
Type: functional, organism-based
Design: scale not given: in the data most compounds retested in dose-response had high values

| Structure (SMILES) | Percent Effect | Percent Effect (10 mM as filed; unlikely as a test dose) |
| --- | --- | --- |
| O=C(O)C(F)(F)F.O=C(O)C(F)(F)F.c1cncc(OC[C@@]23CCC[C@@H]2CN(C2CCOCC2)C3)c1 | 9.846% |  |
| O=C(c1ccsc1)N1CCN2C[C@H](OCc3ccccn3)C[C@H]2C1 | 1.117% |  |
| Cc1cccc(Nc2ccc(C3CCCCN3)cn2)n1 (configuration not stated) |  | 97.8% and 85.07% and 40.73% |
| CCc1nc(CNC(C)Cn2cccn2)cs1 (configuration not stated) | 4.8% |  |
| Cc1cc(O)nc(C2CCCNC2)n1.Cl (configuration not stated) | 1.062% |  |
| O=C(Cc1ccccn1)N1CCN2C[C@H](OCCN3CCCC3)C[C@H]2C1.O=C(O)C(F)(F)F.O=C(O)C(F)(F)F.O=C(O)C(F)(F)F | -8.505% |  |
| Cl.FC(F)(F)c1nc(C2CCCNC2)no1 (configuration not stated) | 6.016% |  |
| CC(C)(C)n1cc(C2=CCN(CCc3ccccc3)CC2)cn1 |  | 84.88% and 75.7% and 89.28% |
| CC(C)(C)n1cc(C2=CCN(CCNC(N)=O)CC2)cn1 |  | -28.2% and -25.06% |
| O=C(O)C(F)(F)F.O=C(O)C(F)(F)F.c1cncc(N2CCOCC3(CN(Cc4cccs4)CCO3)C2)c1 (configuration not stated) | 7.302% |  |
| COCCN1CCOCC12CCN(C(=O)c1ccncc1)CC2.O=C(O)C(F)(F)F | -4.875% |  |
| CNC(=O)[C@@H]1CN(Cc2ccccc2)C[C@H]1C(=O)c1ccc(F)cc1 | 12.45% |  |
| Cc1nc(O)cc(CN2CC=C(c3cnn(C(C)(C)C)c3)CC2)n1 |  | -34.41% and -32.55% |
| O=C(O)C(F)(F)F.O=C(O)C(F)(F)F.O=S(=O)(C1CC1)N1CCC2(CC1)CN(Cc1ccccn1)CCO2 | 0.5199% |  |
| CCS(=O)(=O)N1CCN(CC2CC2)c2ncccc2C1 | 11.27% |  |
| CC(C)(C)n1cc(C2=CCN(CCNC(=O)c3ccccc3)CC2)cn1 |  | -11.67% and -1.893% |
| c1cnc(Nc2ccc(C3CCCCN3)cn2)cn1 (configuration not stated) |  | -2.241% and -0.3197% and -12.37% |
| O=C(O)C(F)(F)F.O=C(O)C(F)(F)F.c1cncc(COCC2CC[C@H]3[C@H]2OCCN3Cc2ccoc2)c1 (some centres not stated) | 12.08% |  |
| CC(C)(C)n1cc(C2=CCN(CCN3CCCCCC3)CC2)cn1 |  | -30.5% and -32% |
| Cc1cc(C)nc(C2CCCNC2)n1.Cl.Cl (configuration not stated) | 16.42% |  |
| O=C(O)C(F)(F)F.O=C(O)C(F)(F)F.c1cnc(N2CC3(CCN(Cc4ccncc4)C3)C2)nc1 | -6.54% |  |
| CC(C)(C)n1cc(C2=CCN(CCc3ccccn3)CC2)cn1 |  | 78.88% and 77.42% |

Reference: ChEMBL document CHEMBL3988442, “University of Dundee, Small-Polar-MMV Screening Library” (2021)
